Laboratory results from the OligoGym collection.

molecular target: PDE1C; assay: pooled miR-30 sensor sort-seq; sequence = guide strand; conditions: shRNA
Also: reference of the scale not given here.

Sequence	sensor-assay potency score (higher = more potent)
TTTGAAGTCACCATTCTGTTGC	0.443
TTTTCTTTGAATCATTTCCGAT	-1.12
TTTCTTTGAATCATTTCCGATG	-0.853
TGAACGATGCTCTTGAACCGGG	-0.343
TAAGATCTACCACTGAAGCTTC	-0.318
AATTGTTTGACCAAAGACCGTA	0.319
TTTTCCTCTGCTTCCTTCTTGG	-0.143
ATTCTCTCCACAAATATCCCAG	-0.723
TTTTGTGCTTGCTGTATCCCAC	-0.201

molecular target: PDE8B; assay: as above; conditions: shRNA

Sequence	sensor-assay potency score (higher = more potent)
TACAATAATTTCATGATGCTTA	-0.231
ATTGATTATATTTATAACCTTT	-0.571
TCTTAGTAAACACATACTCGTT	-0.91
TATATTTATAACCTTTGTGATG	-1.47
ATCGCTCTGACTATCTTCCTTT	-0.16
AATCTCTAGAACTCTGTCCAAG	-1.58
TAAACACATACTCGTTTCCTGA	-0.83
TTCATCTTTGGTACCCAGCTGA	-0.0849
TTGCATTCACAGTCGCTGCCTT	-0.0743
TTAGTAAACACATACTCGTTTC	-0.767
TAGCAAGCAATTATGCTGCTAT	0.445
TTAAAAACTCACATACTCCAAA	-0.433

molecular target: PDGFRB; assay: as above; conditions: shRNA

Sequence	sensor-assay potency score (higher = more potent)
TTTGATGGCATTGTAGAACTGC	0.772
TCAGCTCTGACACATACCGGGT	-1.42
AAAGTCACAGATCTTGACCAGC	-0.788
TTGACGGCCACTTTCATCGTGG	-0.193
TAACAGGAGAGACAGCAACAGC	-1.23
TCTTTTTGTAACCTTCGCCCAA	-0.683
TAGCACTGGAGACTCGTTGATC	-0.385
TTGCTGTAGAGCTCCGCGCTGG	-0.717
TAGTCCACCGACTCGTCCTTGC	-0.654
TTGATCAAAGTTGCTCGGCAGG	-0.679
TTGGTCAGTGTGAGCACGCTGG	-0.355

molecular target: PDIA5; assay: as above; conditions: shRNA

Sequence	sensor-assay potency score (higher = more potent)
TTCTTCTTCAGGGTCTCCCGGA	-0.62
TAATTCAACCTTTTTGTCCTTC	0.526
TACTGGAACAAGAACCGTCCTT	0.0118
TAGAACATGACCAAGGTGTGTT	0.669
TTTGACACAGTCAACAGCGGCA	-0.283
TCATACTGGAACAAGAACCGTC	0.647
TCAACTTTCATCTTCTTGCACA	-0.596
TTGCACATGCTGCACCAGGGGG	-1.31
